Measured values: PubChem BioAssay (NCI)
About 79,000 compounds went through this panel and 15% of them were active in at least one assay; those are over-represented in the sample as a whole. Unmarked numbers belong to inactive results. Active and inactive are the calls of the source. No stated cut-off is given here; in the data, active means growth inhibition above about 70%; inactive means the rest. Where a SMILES comes first, the peptide text is derived from it. The star is where a group is joined. Boc = CC(C)(C)OC(=O)*

Columns and labels:
[1] = NCI Yeast Anticancer Drug Screen. Data for the rad50 strain (AID 155);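 further: 0% = growth of vehicle-only cultures of the same strain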; conditions: S. cerevisiae rad50 strain growth inhibition; at 50.0 µM; active compounds read high
How it was run: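 A DNA repair-deficient yeast mutant serves as the test organism; compound-induced growth inhibition is calculated against vehicle-treated cells.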

[2] = NCI Yeast Anticancer Drug Screen. Data for the mec2-1 strain (AID 157); conditions: S. cerevisiae mec2-1 strain, at 50.0 µM, active compounds read high
How it was run: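 Growth inhibition is read against vehicle-treated controls after compound exposure of the mec2-1 yeast strain, which is defective in DNA damage repair or cell cycle control.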

[3] = NCI Yeast Anticancer Drug Screen. Data for the sgs1 mgt1 strain (AID 161);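 further: 0% = growth of cultures given vehicle only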; conditions: S. cerevisiae sgs1 mgt1 strain, at 50.0 µM, active compounds read high
How it was run: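 Growth of a repair-deficient yeast mutant was monitored after compound treatment and expressed as inhibition relative to vehicle-treated cultures.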

[4] = NCI Yeast Anticancer Drug Screen. Data for the cln2 rad14 strain (AID 165);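 further: 0% = growth equal to vehicle treated cultures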; conditions: S. cerevisiae cln2 rad14 strain, at 50.0 µM, active compounds read high
How it was run: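 Growth inhibition, relative to vehicle-treated controls, is the read-out. The test organism is a yeast strain with defined genetic alterations, cln2 rad14.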

[5] = NCI Yeast Anticancer Drug Screen. Data for the bub3 strain (AID 167); conditions: S. cerevisiae bub3 mutant strain, at 50.0 µM, active compounds read high
How it was run: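 Inhibition values come from growth of compound-treated mutant yeast normalised to vehicle-treated controls.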

[6] = NCI Yeast Anticancer Drug Screen. Data for the mlh1 rad18 strain (AID 175); conditions: S. cerevisiae mlh1 rad18 strain growth inhibition; at 50.0 µM; active compounds read high
How it was run: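 Cells of a genetically altered yeast strain, deficient in DNA damage repair, were treated with compound. Their growth was then compared with that of vehicle-treated cultures to give inhibition.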

SMILES	growth inhibition [1] [%]	growth inhibition [2] [%]	growth inhibition [3]	growth inhibition [4] [%]	growth inhibition [5] [%]	growth inhibition [6]
CCN(CC)c1ccc(/C=C(\C#N)C(N)=S)cc1	35.4	23.6	45.2%	0.85	15.6	16.5%
Nc1ccc([N+](=O)[O-])cc1C(=O)O	5.1	0.9	-6.8%	-15.7	3.05	0%
Cn1c2c(c3ccccc31)CCCC2	1.55	-14.8	1.4%	-16.8	4.5	5.35%
C#CCC(C)(C)C(N)=O	-10.7	-6.85	3.4%	-35.8	-6.05	-8.5%
COC(=O)c1ccccc1/C=C1\Cc2cc3c(cc2C1=O)CCC3	-31.6	-45	-1.45%	5.65	-4.45	-8.05%
O=C(CCCCCC(=O)CC(=O)CCc1ccccc1)CC(=O)CCc1ccccc1	53.3	36.4	53.5%	15.4	19.1	56.6%
N#Cc1cnc(=S)n(-c2cc(C(F)(F)F)cc(C(F)(F)F)c2)c1N	5.7	-10.9	15.9%	11.7	8.85	11.5%
CC(=O)OCC1OC(n2c3c(c(-c4ccc(Cl)cc4)c(C#N)c2=S)C(=O)CC(C)(C)C3)C(OC(C)=O)C(OC(C)=O)C1OC(C)=O (stereo not given)	16.1	-10.9	12.6%	-5.25	23.4	-37.5%
O=C(O)c1ccc(CC2CCCC2)cc1	30.8	25.9	21.4%	-8.2	-2.35	8.85%
CC(C(=O)c1ccc(Cl)cc1)/C(=N/NC(=O)NN)C(=O)Nc1cccc(C(F)(F)F)c1 (stereo not given)	-8.45	-16.6	-58.5%	-56	18.6	-6.95%
COCCC(=O)SCc1ccccc1	9.55	-45.3	-9.2%	-35.6	-16.5	1%
CCCCC(CCCC)(C(=O)NC)c1ccccc1	3.85	6.65	-4.5%	-14.2	17.1	-23.5%
CCN(Cc1cccc(S(=O)(=O)O)c1)c1ccc(C(=C2C=CC(=[N+](C)C)C=C2)c2ccc(N(C)C)cc2)c(S(=O)(=O)O)c1	8.35	54.8	28.1%	-8.55	11.9	26.4%
C1CC2CC1C13OC1C1(CC1)C1OC213 (stereo not given)	-4.5	11.6	-40.5%	-28.4	-20.2	-45.5%
COC(=O)C(C(=O)C(=O)Nc1ccc([N+](=O)[O-])cc1[N+](=O)[O-])c1nc2ccc(Cl)cc2[nH]c1=O (stereo not given)	10.2	10.6	39%	20.2	12.5	25.5%
CCOC(=O)Sc1nccn1C	8.05	-19.2	3.25%	-4.7	-13.2	-0.45%
COC1CCC(C2=NC3CCCCC3SC2)CC1 (stereo not given)	13.6	18.8	21.5%	-10.6	54.8	31.7%
O=C(CCn1[nH]c(=O)c(Cl)c(Cl)c1=O)NO	-21.3	-14.1	-9.75%	3.35	-19.1	-13.9%
CCCCCCCCCCCCCCCCCCCCCCCCCC	-11.4	-2.55	-19.2%	19.9	-0.05	5.6%
Cc1ccc(S(=O)(=O)N/N=C2\C3CC4CC(C3)C2C4)cc1 (stereo not given)	-21	-24.1	-12.9%	-6.5	-6.25	-15.2%

SMILES	growth inhibition [1] [%]	growth inhibition [2] [%]	growth inhibition [3]	growth inhibition [4] [%]	growth inhibition [5] [%]	growth inhibition [6]
COc1cc2nc3n(c(=O)c2cc1OC)CCCCC3	10.4	14.6	3.75%	-13.2	28	-19.8%
CCc1cc(C)cc(CC)c1N	5.45	-14.2	-8.55%	-24.6	20.9	3.8%
CC(NC(=O)C(NC(=O)OC(C)(C)C)C(C)C)C(=O)N1CCCC1C(=O)O (stereo not drawn) (Boc-Val-Ala-Pro-OH; configuration not given here)	-38.4	-52.5	-41%	-28.7	-20.6	-38.4%
CC(c1cccc2ccccc12)/[N+]([O-])=C/c1ccccc1 (stereo not given)	-11.6	-27.9	-32.7%	2.1	-37.4	-11.7%
CCOC1C(=O)C=COC1C(C)C (stereo not given)	-2.5	-4.65	-2.75%	1.7	-1.75	-12.2%
O=C1/C(=C/c2ccccc2)CN(C(=O)CCN2CCOCC2)C/C1=C\c1ccccc1	34.2	7.15	73% (active)	31.6	66.8	86.8% (active)
OCC1CC(O)CN2CCc3c([nH]c4ccccc34)C2C1 (stereo not given)	4.6	3.25	11.3%	-5.2	0.1	2.8%
C=CCN1C(=O)CS/C1=N\NC(=O)c1c(C)nc2sccn12	-16.3	-4.15	-8.95%	-7.4	-22.8	-28.4%
CC1(C)Nc2cc3c(cc2-n2cccc21)oc1ccccc13	17.3	-3.55	39.5%	45.6	30.4	27.4%
CSc1nc2c(nc(N)n2C2OC(CO)C(O)C(O)C2O)c(=O)n1C (stereo not given)	3.1	20	26.3%	33.9	11.2	39.4%
CC1=C(C(=O)NNC(=O)c2ccccc2)CC(C(=O)NNC(=O)c2ccccc2)=C(C)N1	-24.3	14.5	1.85%	-34.6	-13.2	-28.6%
CC(C)(C)c1ccc(SC(=O)NCCCl)cc1	-1.55	23.9	14.2%	-31.1	-5.4	-11.2%
CC(=O)OCCn1c(Cc2ccc(C)cc2)nn(C(C)=O)c1=O	16.6	5.5	11.8%	3.4	5.9	-0.95%
CCN(CC)c1ccc2cc(-c3nc4ccccc4s3)c(=O)oc2c1	12.4	-18.1	-9.5%	-3.05	-11.5	4.8%
O=C(CCl)Oc1cccc([N+](=O)[O-])c1	0.6	-11.2	-7.05%	-8.45	-17.5	-20.4%
O=C1CCC(N2C(=O)C3CCCCC3C2=O)C(=O)N1 (stereo not given)	-0.2	12.3	18.9%	1.7	8.5	-14.5%
CC(C)CCNC(=O)CS(=O)(=O)c1ccc(N)cc1	-2.15	-3.05	-11.9%	-34.2	-23.1	-8.55%
CCOCNC(=O)Nc1ccccc1	-5.4	-15.6	7%	-37.5	0.35	3.9%
O=C(O)CC(c1ccccc1)C(CC(=O)O)c1ccccc1.[NH-]C1CCCCC1[NH-].[Pt+2] (stereo not given)	37.2	7.8	-49.9%	-5.55	-36.9	-5.6%
N#CCCNC=O	-7.15	0.4	-8.7%	-7	6.3	-4.95%
